From PubChem BioAssay (NCATS)
Results filed as inconclusive are left out. Where a call stands in place of a potency, no number is given. Active and inactive are the calls of the source. Calls come from the whole dose curve; as a rule, active = well fitted curve in the direction sought with a large enough effect; inconclusive = small, poorly fitted or top-dose-only effect, or another doubt; inactive = no such curve, though single readings can be large; an effect the other way counts as inactive or inconclusive.

Experiments:
[1] = NS1 protein of Zika virus - qHTS assay to identify small molecule inhibitors in human HEK 293 cells (AID 1347053); note: nearly all actives have a fitted effect of over 55% in size
Method in brief: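 HEK 293; 20 h pre-culture, 37 C/5% CO2; cpd 1 h pre-infection; ZIKV MR766, MOI = 0.5, 24 h, 37 C; TR-FRET NS1 readout (two anti-NS1 Abs); norm. to no-virus vs infected.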

[2] = qHTS of pediatric cancer cell lines to identify multiple opportunities for drug repurposing: Primary screen for TC32 cells (AID 1347089); note: nearly all actives have a fitted effect of over 60% in size
Method in brief: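 qHTS, TC32, 48 h drug treatment, CellTiter-Glo luminescence as a proxy for metabolically active cells; primary top concentration 46 µM (MIPE 11-pt, NPC 8-pt); confirmatory 11-pt.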
Potency is the fitted concentration of half-maximal effect.

Row | SMILES | Potency [1] | Potency [2]
1 | C[C@@H]1[C@H](O)[C@@H](C)C=CC=CC=CC=CC=CC=CC=C[C@H](O[C@@H]2O[C@H](C)[C@H](O)[C@H](N)[C@@H]2O)C[C@@H]2O[C@](O)(C[C@@H](O)C[C@@H](O)[C@H](O)CC[C@@H](O)C[C@@H](O)CC(=O)O[C@H]1C)C[C@H](O)[C@@H]2C(=O)O | inactive | 2940 nM (active)
2 | COc1c(C)c2c(c(O)c1CC=C(C)CCC(=O)OCCN1CCOCC1)C(=O)OC2 | 526 nM (active) | 4660 nM (active)
3 | O=C1NC(=O)C(=Cc2ccc(-c3ccc(F)cc3O)o2)S1 | – | inactive
4 | COc1cccc(OC)c1-c1cc(C(=O)NC2(C(=O)O)C3CC4CC(C3)CC2C4)nn1-c1ccnc2cc(Cl)ccc12 (stereo not drawn) | inactive | inactive
5 | C[C@@]1(C(=O)Nc2ccc(F)nc2)CCCN1c1nc(Nc2cc(C3CC3)[nH]n2)c2cccn2n1 | inactive | 165 nM (active)
6 | CC[C@]1(O)C[C@H]2CN(CCC3=c4ccccc4=N[C]3[C@@](C(=O)OC)(c3cc4c(cc3OC)N(C)[C@H]3[C@@](O)(C(N)=O)[C@H](O)[C@]5(CC)C=CCN6CC[C@]43[C@@H]65)C2)C1 | 1660 nM (active) | 58.7 nM (active)
7 | Cc1cccc(Nc2nc(N[C@@H]3CCCC[C@H]3N)ncc2C(N)=O)c1 | 23500 nM (active) | inactive
8 | COc1ccc(C=CC(=O)Nc2ccccc2C(=O)O)cc1OC | – | inactive
9 | C#C[C@]1(O)CC[C@H]2[C@H]3CCc4cc(OC)ccc4[C@H]3CC[C@@]21C | inactive | inactive
10 | CO[C@H]1/C=C\O[C@@]2(C)Oc3c(C)c(O)c4c(O)c(c5c(nc6cc(C)ccn65)c4c3C2=O)NC(=O)C(C)=CC=C[C@H](C)[C@H](O)[C@@H](C)[C@@H](O)[C@@H](C)[C@H](OC(C)=O)[C@H]1C | – | inactive
11 | NCc1c[nH]c(=S)n1[C@H]1CCc2c(F)cc(F)cc2C1 | inactive | inactive
12 | CC[C@H](NC(=O)[C@H](C)NC)C(=O)N1C[C@@H](O)C[C@H]1Cc1c(-c2[nH]c3cc(F)ccc3c2C[C@H]2C[C@H](O)CN2C(=O)[C@H](CC)NC(=O)[C@H](C)NC)[nH]c2cc(F)ccc12 | – | inactive
13 | CN1CCN2c3ncccc3Cc3ccccc3C2C1 (stereo not drawn) | – | inactive
14 | C[C@H]1COC2=C1C(=O)C(=O)c1c2ccc2c1CCCC2(C)C | inactive | inactive
15 | CCCCn1c(=O)n(Cc2ccccc2F)c(=O)c2[nH]c(Cc3ccc(NC(C)=O)cc3)nc21 | inactive | inactive
16 | CC(=O)OCC(=O)[C@@]1(O)CC[C@H]2[C@@H]3CCC4=CC(=O)C=C[C@]4(C)[C@@H]3[C@@H](O)C[C@@]21C | – | inactive
17 | O=C(Nc1cccc2c(=O)cc(-c3nn[nH]n3)oc12)c1ccc(OCCCCc2ccccc2)cc1 | – | inactive
18 | O=C1C(c2c(O)[nH]c3ccccc23)=Nc2ccccc21 | inactive | inactive
19 | COc1ccc(-c2cc3nccn3c(Nc3ncccc3C(N)=O)n2)cc1OC | inactive | inactive
20 | CC=C(C(=CC)c1ccc(O)cc1)c1ccc(O)cc1 | inactive | inactive
21 | O=C1CN2Cc3c(ccc(Cl)c3Cl)N=C2N1 | inactive | inactive
22 | CCC(=C(c1ccc(O)cc1)c1ccc(OCCNC)cc1)c1ccccc1 | inactive | inactive
23 | CN1N=C(N)c2cn([C@@H]3O[C@H](COP(=O)(O)O)[C@@H](O)[C@@H]3O)c3ncnc1c23 | – | 4150 nM (active)
